Assay results: PubChem BioAssay AID1159580 (chemical genetic matrix, 2015)
“And” between values parts separate entries of the source, which are not always exact repeats. Equal entries are not always repeated. Out of some 5,500 compounds screened, about 2,000 (36%) were called active. About 18% were inconclusive and are not listed. No stated cut-off is given here; in the data, active means normalized growth mostly below about 0.91 (no sharp cut-off); inconclusive means no clear call, values can overlap the other calls; inactive means mostly above about 0.92. The list shows a part of the results.

Assay: chemical genetic growth profiling, strain panel (AID 1159580);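 further: tested at 20 µM; growth read once vehicle control cultures reached saturation at 30 °C; 1 = growth at the plate median or of vehicle wells; lower values mean less growth of the strain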
Details: S. cerevisiae deletion strains, growth OD

Measured: normalized growth

COc1cc(OC)c2c(=O)c(OC)c(-c3ccc(OC)c(OC)c3)oc2c1
inactive: locus YAL021C, strain ccr4, active compounds read low 1.01 | locus YAL026C, strain drs2, active compounds read low 1.02 | locus YAL030W, strain snc1, active compounds read low 1.02 | locus YBL061C, strain skt5, active compounds read low 1 | locus YBR009C, strain hhf1, active compounds read low 1.01 | locus YBR021W, strain FUR4, active compounds read low 0.952 | locus YBR023C, strain chs3, active compounds read low 1.01 | locus YBR171W, strain sec66, active compounds read low 1.04 | locus YBR229C, strain ROT2, active compounds read low 1 | locus YBR231C, strain swc5, active compounds read low 1 | locus YBR279W, strain paf1, active compounds read low 1.02 | locus YCL011C, strain gbp2, active compounds read low 1.01 | locus YCL016C, strain dcc1, active compounds read low 1.01 | locus YCL029C, strain bik1, active compounds read low 1.01 | locus YCL061C, strain MRC1, active compounds read low 1.02 | locus YCL069W, strain vba3, active compounds read low 1.02 | locus YCR088W, strain abp1, active compounds read low 1.03 | locus YDL005C, strain med2, active compounds read low 1.02 | locus YDL035C, strain GPR1, active compounds read low 0.996 | locus YDL040C, strain nat1, active compounds read low 1.01 | locus YDL074C, strain BRE1, active compounds read low 0.995 | locus YDL101C, strain DUN1, active compounds read low 1 | locus YDL185W, strain tfp1, active compounds read low 1.01 | locus YDL192W, strain arf1, active compounds read low 0.987 | locus YDR001C, strain nth1, active compounds read low 1.02 | locus YDR069C, strain doa4, active compounds read low 1.02 | locus YDR101C, strain arx1, active compounds read low 1.01 | locus YDR137W, strain rgp1, active compounds read low 1.06 | locus YDR150W, strain NUM1, active compounds read low 0.998 | locus YDR159W, strain sac3, active compounds read low 1.02 | locus YDR162C, strain NBP2, active compounds read low 0.98 | locus YDR195W, strain ref2 1.04 | locus YDR297W, strain sur2, active compounds read low 1.01 | locus YDR318W, strain mcm21, active compounds read low 0.977 | locus YDR334W, strain swr1, active compounds read low 1.02 | locus YDR335W, strain msn5, active compounds read low 1.03 | locus YDR388W, active compounds read low 0.995 | locus YDR392W, strain spt3, active compounds read low 0.91 | locus YDR502C, strain sam2, active compounds read low 1.01 | locus YEL003W, strain gim4, active compounds read low 1.02 | locus YEL037C, strain rad23, active compounds read low 1.02 | locus YEL061C, strain CIN8 (second series), active compounds read low 1.02 | locus YEL061C, strain CIN8, active compounds read low 1 | locus YER015W, strain faa2, active compounds read low 1.01 | locus YER016W, strain bim1, active compounds read low 1.01 | locus YER110C, active compounds read low 1.02 | locus YER111C, strain swi4, active compounds read low 1.03 | locus YER155C, strain BEM2 (second series), active compounds read low 1.02 | locus YER155C, strain BEM2, active compounds read low 1 | locus YER167W, strain BCK2, active compounds read low 1 | locus YFR010W, strain ubp6, active compounds read low 1.03 | locus YGL078C, strain dbp3, active compounds read low 1.02 | locus YGL086W, strain mad1, active compounds read low 1.01 | locus YGL167C, strain pmr1, active compounds read low 1 | locus YGL173C, strain kem1, active compounds read low 1.01 | locus YGL227W, strain vid30, active compounds read low 1.02 | locus YGL240W, strain doc1, active compounds read low 1.03 | locus YGL248W, strain PDE1, active compounds read low 0.97 | locus YGL253W, strain hxk2, active compounds read low 1.02 | locus YGR078C, strain PAC10, active compounds read low 0.958 | locus YGR135W, strain pre9, active compounds read low 0.968 | locus YGR252W, strain gcn5, active compounds read low 0.915 | locus YHR013C, strain ard1, active compounds read low 1.01 | locus YHR027C, strain rpn1, active compounds read low 1.01 | locus YHR030C, strain SLT2, active compounds read low 1.01 and 0.976 | locus YHR079C, strain IRE1 (second series), active compounds read low 1.02 | locus YHR079C, strain IRE1, active compounds read low 0.992 | locus YHR094C, strain hxt1, active compounds read low 1.01 | locus YHR129C, strain ARP1, active compounds read low 0.992 | locus YHR142W, strain chs7, active compounds read low 1.01 | locus YHR200W, strain rpn10, active compounds read low 1 | locus YIL066C, strain RNR3, active compounds read low 0.982 | locus YIL073C, strain SPO22, active compounds read low 1.03 | locus YIL125W, strain kgd1, active compounds read low 1.02 | locus YIR030C, strain dcg1, active compounds read low 1 | locus YJL092W, strain hpr5, active compounds read low 1.02 | locus YJL095W, strain BCK1 (second series), active compounds read low 1.01 | locus YJL095W, strain BCK1, active compounds read low 0.934 and 1 | locus YJL115W, strain asf1, active compounds read low 1.02 | locus YJL129C, strain trk1, active compounds read low 1.01 | locus YJL134W, strain LCB3, active compounds read low 1.01 | locus YJL154C, strain vps35, active compounds read low 1 | locus YJL164C, strain tpk1, active compounds read low 1.01 | locus YJL166W, strain qcr8, active compounds read low 1 | locus YJL168C, strain set2, active compounds read low 1.02 | locus YJL187C, strain SWE1 (second series), active compounds read low 0.996 | locus YJL187C, strain SWE1, active compounds read low 1.01 | locus YJR043C, strain POL32, active compounds read low 1 | locus YJR066W, strain TOR1, active compounds read low 0.941 | locus YJR075W, strain HOC1, active compounds read low 0.986 | locus YKL009W, strain mrt4, active compounds read low 1.02 | locus YKL068W, active compounds read low 1 | locus YKL085W, strain MDH1 (second series), active compounds read low 0.997 | locus YKL085W, strain MDH1, active compounds read low 0.997 | locus YKL160W, strain elf1, active compounds read low 0.995 | locus YKR001C, strain vps1, active compounds read low 0.994 | locus YKR026C, strain gcn3, active compounds read low 0.997 | locus YKR091W, strain srl3, active compounds read low 1.02 | locus YLL001W, strain dnm1, active compounds read low 1.03 | locus YLL026W, active compounds read low 1.01 | locus YLL041C, strain sdh2, active compounds read low 1.01 | locus YLR027C, strain aat2, active compounds read low 1.01 | locus YLR039C, strain RIC1, active compounds read low 0.976 | locus YLR058C, strain SHM2, active compounds read low 0.984 | locus YLR102C, strain apc9, active compounds read low 1.01 | locus YLR113W, strain HOG1, active compounds read low 0.978 | locus YLR221C, strain rsa3, active compounds read low 1.01 | locus YLR258W, strain gsy2, active compounds read low 1.02 | locus YLR262C, strain YPT6 (second series), active compounds read low 1.08 | locus YLR262C, strain YPT6, active compounds read low 0.984 | locus YLR268W, strain sec22, active compounds read low 1.03 | locus YLR320W, strain mms22, active compounds read low 0.985 | locus YLR330W, strain CHS5, active compounds read low 1.01 | locus YLR342W, strain FKS1 (second series), active compounds read low 0.973 | locus YLR342W, strain FKS1, active compounds read low 1.01 | locus YLR357W, strain rsc2, active compounds read low 1.02 | locus YLR370C, strain arc18, active compounds read low 1.01 | locus YLR371W, strain rom2, active compounds read low 1.02 | locus YLR384C, strain iki3, active compounds read low 1.01 | locus YLR418C, strain cdc73, active compounds read low 0.954 | locus YML016C, strain PPZ1, active compounds read low 0.992 | locus YML032C, strain rad52, active compounds read low 0.987 | locus YML120C, strain ndi1, active compounds read low 1.02 | locus YML124C, strain tub3, active compounds read low 1 | locus YMR058W, strain fet3, active compounds read low 1.03 | locus YMR078C, strain ctf18, active compounds read low 1.01 | locus YMR125W, strain sto1, active compounds read low 1.03 | locus YMR129W, active compounds read low 1.03 | locus YMR205C, strain PFK2, active compounds read low 1.03 | locus YMR223W, strain ubp8, active compounds read low 0.972 | locus YMR231W, strain pep5, active compounds read low 1.02 | locus YMR263W, strain SAP30, active compounds read low 0.996 | locus YMR307W, strain GAS1, active compounds read low 0.981 | locus YNL067W, strain RPL9B, active compounds read low 1 | locus YNL071W, strain lat1, active compounds read low 1.01 | locus YNL153C, strain GIM3, active compounds read low 0.972 | locus YNL183C, strain NPR1, active compounds read low 0.926 | locus YNL209W, strain ssb2, active compounds read low 1.01 | locus YNL233W, strain BNI4, active compounds read low 0.955 | locus YNL248C, strain rpa49, active compounds read low 1.02 | locus YNL250W, strain rad50, active compounds read low 1.03 | locus YNL271C, strain bni1, active compounds read low 1.02 | locus YNL298W, strain CLA4, active compounds read low 0.998 | locus YNL307C, strain MCK1, active compounds read low 1.01 | locus YNL322C, strain KRE1 (second series), active compounds read low 1.02 | locus YNR049C, strain mso1, active compounds read low 1.02 | locus YNR052C, strain pop2, active compounds read low 0.993 | locus YOL006C, strain TOP1, active compounds read low 1.03 | locus YOL012C, strain htz1 0.947 | locus YOL147C, strain pex11, active compounds read low 1.02 | locus YOR001W, strain rrp6, active compounds read low 1.01 | locus YOR061W, strain CKA2, active compounds read low 1.01 | locus YOR069W, strain VPS5, active compounds read low 1.01 | locus YOR070C, strain gyp1, active compounds read low 1.03 | locus YOR080W, strain dia2, active compounds read low 1.01 | locus YOR083W, strain WHI5, active compounds read low 0.997 | locus YOR106W, strain vam3, active compounds read low 0.992 | locus YOR136W, strain idh2, active compounds read low 1.02 | locus YOR144C, strain elg1, active compounds read low 1.01 | locus YOR184W, strain ser1, active compounds read low 0.992 | locus YOR231W, strain MKK1, active compounds read low 1.01 | locus YOR265W, strain rbl2, active compounds read low 1 | locus YOR270C, strain vph1, active compounds read low 1.09 | locus YOR290C, strain snf2, active compounds read low 1 | locus YOR316C, strain cot1, active compounds read low 1.01 | locus YPL051W, strain arl3, active compounds read low 0.993 | locus YPL078C, strain atp4, active compounds read low 1.02 | locus YPL106C, strain sse1, active compounds read low 0.999 | locus YPL240C, strain hsp82, active compounds read low 1 | locus YPL256C, strain CLN2, active compounds read low 0.976 | locus YPR119W, strain clb2, active compounds read low 1.01 | locus YPR141C, strain kar3, active compounds read low 1.02 | locus YPR163C, strain tif3, active compounds read low 1 | locus YPR167C, strain met16, active compounds read low 1.04 | strain wtn01, active compounds read low 1.04
